Active and inactive are the calls of the source. Unless noted, no rule for the calls is given here.
Experiments:
[1] = tested on: Wnt5a (protein binding on small-molecule microarray); test: Wnt5a binders on small-molecule microarray, primary screen, biophysical, 635/667 nm fluorescence (AID 1142); conditions: 635 nm fluorescence, higher = more signal;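 also: fluorescence read at 667 nm with signal to noise per printed feature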
[2] = cell viability in Huh7 cells, primary screen, cytotoxicity control for HCV replication inhibitor project, CellTiter-Glo luminescence, basal, 48 h (AID 1143); conditions: Huh7 HCV replicon, higher = more signal, called active from +8 up or from −8 down;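 also: Huh7 hepatoma cells carrying a hepatitis C replication reporter with no stimulus; test concentration not given here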
[3] = P. aeruginosa biofilm formation inhibitors, primary screen, PAO1 strain, BacTiter-Glo luminescence, LB-PBS (AID 1144); conditions: 12 h, higher = more signal
[4] = CREB reporter modulators without forskolin, primary screen, cell-based, PC12, CRE-LacZ reporter, unstimulated (AID 1145); conditions: no forskolin, luminescence, 4.5 h, higher = more signal, called active from +8 up or from −8 down
[5] = CREB reporter modulators under forskolin, primary screen, cell-based, PC12, CRE-LacZ reporter, forskolin-stimulated (AID 1146); conditions: luminescence, 4.5 h, higher = more signal, called active from +8 up or from −8 down;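 also: PC12 cells with 6xCRE LacZ reporter stimulated by forskolin 10 µM; beta-galactosidase reporter signal reflecting CREB driven transcription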
[6] = biological target: Streptavidin (Streptomyces avidinii) (UniProt P22629); test: streptavidin binders on small-molecule microarray, primary screen, artefact control for SMM compound annotation, biophysical, 635/667 nm fluorescence (AID 1147); conditions: streptavidin binding, higher = more signal;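 also: signal reflects streptavidin binding to arrayed compounds as a control protein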
[7] = small-molecule binders of probe aInhba, primary screen, biochemical, small-molecule microarray, 635/667 nm fluorescence (AID 1148); conditions: higher = more signal;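 also: score merges 667nm spot fluorescence with signal-to-noise for antibody binding to printed compounds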
Torsin-1A (Homo sapiens) [8] = biological target: Torsin-1A (Homo sapiens) (UniProt O14656); test: torsin A binders from cell lysate, primary screen, small-molecule microarray, wild-type, 635/667 nm (AID 1149); conditions: COS7 hTOR1A-WT lysate, 635 nm fluorescence, higher = more signal
Torsin-1A (Homo sapiens) [9] = biological target: Torsin-1A (Homo sapiens) (UniProt O14656); test: small-molecule binders of mutant TOR1A in lysate, primary screen, cell lysate, small-molecule microarray, COS7 lysate, 635/667 nm fluorescence (AID 1150); conditions: COS7 hTOR1A mutant lysate, 635 nm fluorescence, higher = more signal;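 also: score pools 667 nm emission and signal to noise measuring lysate protein binding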
[10] = tested on: Sonic hedgehog protein (Shh); test: small-molecule binders of Shh protein, primary screen, biochemical, small-molecule microarray, 635/667 nm fluorescence (AID 1151); conditions: small-molecule microarray binding, 635 nm fluorescence; higher = more signal;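 also: Shh protein binding to compounds spotted on small-molecule microarray slides; score combines spot fluorescence intensity with signal-to-noise across triplicate slides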
[11] = E. coli DRC41 culture turbidity changes, primary screen, E. coli filamentation inducer project, strain DRC41, OD650, 48 h (AID 1152);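 also: E. coli MC1000 strain DRC41 lacking acrAB efflux pump and sulA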; conditions: E. coli DRC41 (acrAB sulA), higher = more signal, called active from +8 up or from −8 down
[12] = small-molecule binders of probe aLefty1, primary screen, biochemical, small-molecule microarray, 635/667 nm fluorescence (AID 1153); conditions: higher = more signal;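 also: score merges spot fluorescence with signal-to-noise ratio from the scanned slide images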
[13] = PSAC antagonists in infected red cells, primary screen, cell-based, P. falciparum Indochina, OD700, 1 h (AID 1154); conditions: P. falciparum Indochina infected RBC osmotic lysis, higher = more signal, called active from +8 up or from −8 down
[14] = PSAC antagonists in infected red cells, primary screen, cell-based, P. falciparum Indochina, OD700, 2 h (AID 1155);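 also: lysis reports solute entry through the parasite surface anion channel PSAC; channel blockers reduce lysis of infected cells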; conditions: P. falciparum Indochina infected erythrocytes, osmotic lysis OD700; higher = more signal, called active from +8 up or from −8 down
[15] = osmotic lysis modulators in infected erythrocytes, primary screen, PSAC antagonist project, cell-based, P. falciparum Indochina, OD700, 3 h (AID 1156); conditions: higher = more signal, called active from +8 up or from −8 down
[16] = PSAC antagonists in infected red cells, primary screen, cell-based, P. falciparum Indochina, OD700, 18 h (AID 1157); conditions: P. falciparum Indochina infected erythrocytes, osmotic lysis OD700, 18 h; higher = more signal, called active from +8 up or from −8 down
[17] = modulators of S6 phosphorylation in cells, primary screen, cell-based, A549, cytoblot, luminescence, serum-stimulated (AID 1158); conditions: A549 phospho-S6 cytoblot, 5 h, higher = more signal;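 also: serum-stimulated A549 lung adenocarcinoma cells; signal is phosphorylated S6 detected by cytoblot immunostaining with HRP secondary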
[18] = biological target: NADPH oxidase 2 (Homo sapiens) (UniProt P04839); test: NOX2-dependent H2O2 signal modulators, primary screen, NOX inhibitor project, cell-based, HEK293-NOX2, PMA-stimulated, Amplex Red fluorescence (AID 1159); conditions: 45 min, higher = more signal, called active from +8 up or from −8 down; also: test concentration not given here
[19] = biological target: NADPH oxidase 4 (Homo sapiens) (UniProt Q9NPH5); test: NOX4-dependent H2O2 signal modulators, primary screen, NOX inhibitor project, cell-based, HEK293-NOX4, tetracycline-induced, Amplex Red fluorescence (AID 1160); conditions: 45 min, higher = more signal, called active from +8 up or from −8 down
[20] = biological target: NADPH oxidase 5 (Homo sapiens) (UniProt Q96PH1); test: NOX5-dependent H2O2 signal modulators, primary screen, NOX inhibitor project, cell-based, HEK293-NOX5, Amplex Red fluorescence (AID 1161); conditions: HEK293-NOX5, ionomycin, 45 min, higher = more signal
NADPH oxidase 5 (Homo sapiens), sequence (Q96PH1 whole entry, looked up): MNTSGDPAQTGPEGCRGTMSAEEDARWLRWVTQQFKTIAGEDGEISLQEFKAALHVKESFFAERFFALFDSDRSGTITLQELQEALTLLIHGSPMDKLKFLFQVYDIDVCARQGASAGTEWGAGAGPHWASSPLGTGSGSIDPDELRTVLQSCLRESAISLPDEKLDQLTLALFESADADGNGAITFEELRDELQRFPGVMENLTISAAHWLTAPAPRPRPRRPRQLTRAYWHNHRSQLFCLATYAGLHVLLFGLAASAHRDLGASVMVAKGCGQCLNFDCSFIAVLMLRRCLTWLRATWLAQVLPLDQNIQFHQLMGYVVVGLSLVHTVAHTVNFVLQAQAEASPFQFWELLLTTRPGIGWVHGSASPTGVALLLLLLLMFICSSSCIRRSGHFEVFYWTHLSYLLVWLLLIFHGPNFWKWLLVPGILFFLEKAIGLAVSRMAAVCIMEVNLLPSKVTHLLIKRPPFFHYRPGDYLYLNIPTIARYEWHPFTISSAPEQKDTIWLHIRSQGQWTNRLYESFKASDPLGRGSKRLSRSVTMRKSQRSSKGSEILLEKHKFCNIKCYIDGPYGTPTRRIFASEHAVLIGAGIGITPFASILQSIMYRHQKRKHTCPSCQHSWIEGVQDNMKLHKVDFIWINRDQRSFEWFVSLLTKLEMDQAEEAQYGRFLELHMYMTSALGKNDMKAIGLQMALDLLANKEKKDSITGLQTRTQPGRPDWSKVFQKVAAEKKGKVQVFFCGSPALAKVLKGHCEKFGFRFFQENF

Streptavidin (Streptomyces avidinii), sequence (P22629 whole entry, looked up): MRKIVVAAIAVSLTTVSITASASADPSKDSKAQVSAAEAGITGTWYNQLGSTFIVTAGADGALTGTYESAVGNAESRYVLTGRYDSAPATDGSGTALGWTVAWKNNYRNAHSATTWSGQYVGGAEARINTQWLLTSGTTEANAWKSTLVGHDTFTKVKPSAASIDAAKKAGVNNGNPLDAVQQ
NADPH oxidase 4 (Homo sapiens), sequence (Q9NPH5 whole entry, looked up): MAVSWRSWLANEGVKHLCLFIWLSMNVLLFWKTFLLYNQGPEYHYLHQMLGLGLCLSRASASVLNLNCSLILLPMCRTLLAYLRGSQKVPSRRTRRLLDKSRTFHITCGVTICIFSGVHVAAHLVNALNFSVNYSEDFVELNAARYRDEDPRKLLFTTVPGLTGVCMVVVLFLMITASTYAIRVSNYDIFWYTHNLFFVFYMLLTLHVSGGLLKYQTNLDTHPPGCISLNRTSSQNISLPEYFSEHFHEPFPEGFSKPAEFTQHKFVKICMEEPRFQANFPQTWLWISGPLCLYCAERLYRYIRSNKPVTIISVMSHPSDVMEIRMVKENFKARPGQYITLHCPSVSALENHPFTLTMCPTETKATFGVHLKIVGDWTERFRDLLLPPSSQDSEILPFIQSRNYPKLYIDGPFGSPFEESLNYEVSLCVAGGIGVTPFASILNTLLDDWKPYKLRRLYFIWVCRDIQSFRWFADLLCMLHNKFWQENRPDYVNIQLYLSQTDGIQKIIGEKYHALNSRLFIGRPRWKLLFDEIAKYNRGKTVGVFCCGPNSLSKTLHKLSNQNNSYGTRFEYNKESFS
Torsin-1A (Homo sapiens), sequence (O14656 whole entry, looked up): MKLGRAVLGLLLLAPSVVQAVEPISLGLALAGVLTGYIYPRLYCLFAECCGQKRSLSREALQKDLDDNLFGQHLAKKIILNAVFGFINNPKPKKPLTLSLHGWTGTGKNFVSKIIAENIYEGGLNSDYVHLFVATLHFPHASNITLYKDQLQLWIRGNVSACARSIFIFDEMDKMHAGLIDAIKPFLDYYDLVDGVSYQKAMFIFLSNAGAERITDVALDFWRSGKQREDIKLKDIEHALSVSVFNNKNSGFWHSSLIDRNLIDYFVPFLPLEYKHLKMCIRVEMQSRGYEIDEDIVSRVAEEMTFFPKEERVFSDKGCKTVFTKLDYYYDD
NADPH oxidase 2 (Homo sapiens), sequence (P04839 whole entry, looked up): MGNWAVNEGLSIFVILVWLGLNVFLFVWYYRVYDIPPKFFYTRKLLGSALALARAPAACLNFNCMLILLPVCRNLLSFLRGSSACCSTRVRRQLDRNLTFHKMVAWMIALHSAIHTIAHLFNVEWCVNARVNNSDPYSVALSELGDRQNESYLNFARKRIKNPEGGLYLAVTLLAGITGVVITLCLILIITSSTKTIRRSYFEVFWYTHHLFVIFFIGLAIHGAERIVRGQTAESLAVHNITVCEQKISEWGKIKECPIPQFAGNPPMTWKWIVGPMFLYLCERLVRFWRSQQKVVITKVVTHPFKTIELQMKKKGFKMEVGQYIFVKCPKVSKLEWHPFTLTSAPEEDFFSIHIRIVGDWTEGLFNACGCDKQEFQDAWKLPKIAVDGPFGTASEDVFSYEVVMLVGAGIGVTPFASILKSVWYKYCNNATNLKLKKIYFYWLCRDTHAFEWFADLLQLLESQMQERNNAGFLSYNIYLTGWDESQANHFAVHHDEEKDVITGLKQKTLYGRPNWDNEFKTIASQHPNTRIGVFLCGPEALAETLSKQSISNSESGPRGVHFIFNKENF

| Compound | composite z-score [1] | z-score [2] | z-score [3] | z-score [4] | z-score [5] | composite z-score [6] | composite z-score [7] | composite z-score (Torsin-1A (Homo sapiens) [8]) | composite z-score (Torsin-1A (Homo sapiens) [9]) | composite z-score [10] | z-score [11] | composite z-score [12] | z-score [13] | z-score [14] | z-score [15] | z-score [16] | z-score [17] | z-score [18] | z-score [19] | z-score [20] |
| --- | --- | --- | --- | --- | --- | --- | --- | --- | --- | --- | --- | --- | --- | --- | --- | --- | --- | --- | --- | --- |
| C=C(CCCC)C(=O)CC[C@H](OC(=O)c1ccccc1-c1ccccc1C(=O)O)c1ccccc1OCCO | -0.131 | -0.397 (inactive) | -0.447 (inactive) | 5.04 (inactive) | 5.73 (inactive) | -0.759 | -0.179 | 1.03 | 0.221 | 2.07 | 0.509 (inactive) | -0.0984 | 8.58 (active) | 1.56 (inactive) | 1.82 (inactive) | 0.944 (inactive) | -0.27 | 3.25 (inactive) | 0.0107 (inactive) | -1.15 |
| CCCCCCCCCCC(O)C1C=CC2C(=O)N(C)C(=O)C2N1Nc1cc(OC)c(OC)c(OC)c1 (stereo not given) | -0.131 | -2.56 (inactive) | 0.443 (inactive) | 0.819 (inactive) | -0.212 (inactive) | 0.133 | 0.0086 | -0.534 | 0.0777 | -1.08 | -1.99 (inactive) | 0.166 | 13.6 (active) | 3.42 (inactive) | 0.214 (inactive) | 2.15 (inactive) | -0.635 | -2.1 (inactive) | -4.98 (inactive) | -0.944 |
| C=CCNC(=O)[C@@H]1[C@H]2C(=O)O[C@H](c3ccccc3)[C@H](c3ccccc3)N2[C@H](c2ccc(O)cc2)[C@@]12C(=O)Nc1ccc(C#CCC(C(=O)OC)C(=O)OC)cc12 | 0.0513 | -5.09 (inactive) | -1.02 (inactive) | -0.608 (inactive) | -0.746 (inactive) | 0.138 | -0.018 | 0.131 | 1.76 | 0.8 | -0.482 (inactive) | -0.0544 | 5.99 (inactive) | 0.792 (inactive) | 2.3 (inactive) | 0.319 (inactive) | -0.45 | 1.97 (inactive) | 0.448 (inactive) | 1.25 |
| C=C[C@H](C)[C@H](OC(=O)Nc1ccc(OC)cc1)c1ccc(OCCO)cc1 | -0.423 | -2.77 (inactive) | 0.133 (inactive) | 4.89 (inactive) | 0.0618 (inactive) | -0.911 | -0.314 | 0.763 | 0.0508 | 0.261 | 0.566 (inactive) | 0.126 | 12.4 (active) | 1.76 (inactive) | 0.193 (inactive) | 0.746 (inactive) | -0.196 | -0.288 (inactive) | 0.436 (inactive) | -2.19 |
| COCCOC(=O)N1C(=O)[C@@]2(c3cc(C#CC4=CCCCC4)ccc31)[C@H](c1ccc(O)cc1)N1[C@H](c3ccccc3)[C@H](c3ccccc3)OC(=O)[C@H]1[C@@H]2C(=O)NC[C@H](O)c1ccccc1 | 0.259 | -3.27 (inactive) | -0.354 (inactive) | -0.815 (inactive) | -0.369 (inactive) | 0.318 | 0.0227 | 0.184 | 1.29 | 1.27 | 0.289 (inactive) | 0.0406 | 1.8 (inactive) | 0.44 (inactive) | -0.164 (inactive) | 0.368 (inactive) | -0.147 | 1.5 (inactive) | 0.547 (inactive) | 1.55 |
| CN1C=C(C(=O)OCCS(C)(=O)=O)C(C(=O)OCCS(C)(=O)=O)=CC(c2ccc(CO)cc2)=CC1c1cccs1 (stereo not given) | 0.0466 | -1.3 (inactive) | 0.637 (inactive) | 2.34 (inactive) | -1.45 (inactive) | 1.42 | 0.0659 | 0.579 | 0.713 | 0.929 | 0.248 (inactive) | 0.391 | 9.6 (active) | 1.64 (inactive) | 0.298 (inactive) | 0.969 (inactive) | 0.0225 | -0.937 (inactive) | -0.558 (inactive) | -1.98 |
| C=C(COC)/C(=C/C[C@H](OC(C)=O)c1cccc(OCCO)c1)c1cnc2ccccc2c1 | 0.484 | -0.184 (inactive) | 0.167 (inactive) | 3.72 (inactive) | 0.298 (inactive) | 1.46 | 0.109 | 1.24 | 0.583 | 2.11 | -0.339 (inactive) | 0.0999 | 15.2 (active) | 2.65 (inactive) | 1.41 (inactive) | 0.872 (inactive) | -0.512 | 0.373 (inactive) | 0.228 (inactive) | -0.167 |
| COC(=O)[C@@]1(Cc2ccc(F)cc2)[C@H]2c3cc(C(=O)N4CCCC4)n(C)c3C[C@H]2CN1C(=O)c1ccccc1 | 0.926 | -1.4 (inactive) | -0.666 (inactive) | 0.58 (inactive) | 0.736 (inactive) | 1.18 | 0.757 | 0.492 | 1.34 | -0.928 | -0.327 (inactive) | 0.603 | 2.59 (inactive) | 0.107 (inactive) | -0.105 (inactive) | 0.47 (inactive) | 0.305 | 0.282 (inactive) | -0.466 (inactive) | -0.565 |

From PubChem BioAssay
